Screens (PubChem BioAssay)
Compounds with a hit are over-represented: about 2.3% of the library has one in this group of screens.
Pol beta inh: qHTS Assay for Inhibitors of DNA Polymerase Beta | P06746 | Pol beta primer extension/strand displacement, fluorescence kinetic | Potency, µM (doses to about 114 µM), actives largely listed as inhibitors | actives 1.3% (n = 340,000) | AID 485314, 2010
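10 nM enzyme + cpd, 15 min RT; start with substrate 50 nM final; read 0 min and after 10 min RT. Corrected, normalized data; 4-parameter Hill curve fit.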
WRN inhibitor: qHTS for Inhibitors of WRN Helicase | WRN helicase unwinding, fluorescent forked duplex, kinetic | actives 0.46% (n = 360,000) | Bifunctional 3'-5' exonuclease/ATP-dependent helicase WRN (Homo sapiens), Q14191 | Potency, µM (top dose mostly 114 µM), hits mostly inhibitors; note: nearly all actives have a fitted effect of over 55% in size
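Enzyme (20 nM final) and test compound sit together 15 min at room temperature before substrate addition. Substrate is a single-forked duplex oligonucleotide (100 nM) labelled with fluorophore and quencher, with 2 mM ATP; helicase unwinding raises red fluorescence, read kinetically.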
Pol kappa inh-1: qHTS for Inhibitors of Polymerase Kappa. DNA polymerase kappa (Homo sapiens), Q9UBT6. purified Pol kappa, fluorescent DNA synthesis assay, 10 min. Potency, µM (titrated, usually from 107 µM), actives largely listed as inhibitors. actives 0.53% (n = 400,000)
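10 nM Pol kappa preincubated 15 min at room temperature with compounds, then reaction started with substrate at 50 nM final. Fluorescence read kinetically at 0 and 10 min; buffer-only wells served as negative control.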
Pol eta inh-1: qHTS for Inhibitors of Polymerase Eta; DNA polymerase eta (Homo sapiens), Q9Y253; recombinant Pol eta, fluorescent DNA replication assay; Potency, µM (top dose mostly 114 µM), usual class: inhibitors; actives 1.2% (n = 390,000); AID 588591, 2011
Target sequence (Q9Y253 whole entry, looked up): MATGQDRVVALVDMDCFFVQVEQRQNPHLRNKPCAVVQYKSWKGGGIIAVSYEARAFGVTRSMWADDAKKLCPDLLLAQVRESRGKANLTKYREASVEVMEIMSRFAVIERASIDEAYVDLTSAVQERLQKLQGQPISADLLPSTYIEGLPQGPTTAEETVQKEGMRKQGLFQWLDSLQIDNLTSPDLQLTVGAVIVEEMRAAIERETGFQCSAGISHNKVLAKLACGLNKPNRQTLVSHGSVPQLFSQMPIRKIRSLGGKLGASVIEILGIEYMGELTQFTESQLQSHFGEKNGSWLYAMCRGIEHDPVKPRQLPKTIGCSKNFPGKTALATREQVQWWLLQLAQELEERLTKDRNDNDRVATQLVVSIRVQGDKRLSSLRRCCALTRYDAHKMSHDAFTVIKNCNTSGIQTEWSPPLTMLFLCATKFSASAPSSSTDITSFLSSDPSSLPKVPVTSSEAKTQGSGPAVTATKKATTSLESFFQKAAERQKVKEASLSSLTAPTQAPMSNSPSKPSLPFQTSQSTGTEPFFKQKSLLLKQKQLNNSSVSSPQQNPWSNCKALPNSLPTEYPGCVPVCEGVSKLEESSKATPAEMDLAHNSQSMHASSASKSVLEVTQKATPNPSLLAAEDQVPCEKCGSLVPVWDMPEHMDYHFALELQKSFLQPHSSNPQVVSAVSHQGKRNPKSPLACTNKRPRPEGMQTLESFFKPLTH
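Pol eta at 10 nM preincubated with compounds 15 min at room temperature; reaction started with fluorescent substrate (50 nM final) and read kinetically at 0 and 10 min.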
Pol iota inh: qHTS for Inhibitors of Polymerase Iota. Pol iota fluorescent replication assay, 10 min. AID 588590, 2011. actives 1% (n = 390,000). DNA polymerase iota (Homo sapiens), Q9UNA4. Potency, µM (titrated, usually from 115 µM), actives largely listed as inhibitors
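Fluorescent replication assay read twice, at 0 min and 10 min after adding 50 nM (final) substrate. Enzyme (10 nM) and compounds were first incubated 15 min at room temperature; enzyme-free buffer wells were negative controls.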
GALK inh confirm: Confirmation Assay for Inhibitors of Human Galactokinase (GALK); shares compounds with Pol eta inh-1; purified GALK, Kinase-Glo ATP depletion luminescence; Potency, µM (series often up to 115 µM), actives largely listed as inhibitors; actives 70% (n = 150); AID 2015, 2009
GALK redox cs: Confirmatory Assay for Inhibitors of Human Galactokinase (GALK): Phenol-HRP redox assay counterscreen; shares compounds with Pol eta inh-1; Phenol red-HRP H2O2 redox cycling, absorbance 600 nm; Potency, µM (series often up to 115 µM), most hits filed as inhibitors; actives 40% (n = 150); AID 2035, 2009
HEK293 viability: Secondary Assay for Inhibitors of Human Galactokinase (GALK): HEK-293 Cell Viability Assay; AID 2547, 2010; Potency, µM (doses to about 46.1 µM), usual class: inhibitors; actives 10% (n = 170); HEK-293 viability, ATP luminescence (CellTiter-Glo), 24/48 h; shares compounds with Pol eta inh-1
Pol kappa inh-2: qHTS for Inhibitors of Polymerase Kappa: Confirmatory Assay for Cherry-picked Compounds. shares compounds with Pol eta inh-1. purified Pol-kappa, fluorescent strand-displacement substrate. Potency, µM, usual class: inhibitors. actives 76% (n = 920)
Pol eta inh-2: qHTS for Inhibitors of Polymerase Eta: Confirmatory Assay for Cherry-picked Compounds; shares compounds with Pol eta inh-1; Pol eta primer extension, TAMRA/BHQ fluorescence, 10 min; Potency, µM, actives largely listed as inhibitors; actives 64% (n = 2,600); AID 720502, 2013
Numbers stand for hits; - = inactive; ? = inconclusive; . = not tested or not shown; [ ] = another dose, or the depositor's remark. Calls come from the whole dose curve; as a rule, active = well fitted curve in the direction sought with a large enough effect; inconclusive = small, poorly fitted or top-dose-only effect, or another doubt; inactive = no such curve, though single readings can be large; an effect the other way counts as inactive or inconclusive.

SMILES	Pol beta inh	WRN inhibitor	Pol kappa inh-1	Pol eta inh-1	Pol iota inh	Pol eta inh-2	others
Cc1ccc(-n2ncc(C(=O)NC3CCN(Cc4ccccc4)CC3)c2C2CCN(C(=O)OC(C)(C)C)CC2)cc1C	-	.	-	-	-	.
COc1cc(/C=C2/C(C)=C(C#N)c3nc(N)c(C#N)c(C)c32)ccc1OCC(=O)O	?	?	89.1µM	17.8µM	?	30.1
Cc1ccc2[nH]c(=O)c(C(c3nnnn3C(C)(C)C)N(Cc3ccco3)CC3CCCO3)cc2c1 (centres undefined)	-	-	-	-	-	.
Cc1c(Cl)cnc(NC(=O)COC(=O)CNC(=O)c2ccccc2)c1Cl	.	-[11.6 µM]	-	50µM	-	?	Pol kappa inh-2=?
CC(=C/c1ccco1)/C=N/NC(=O)Cc1cccn1C	-	-[11.6 µM]	?	?	56µM	.	Pol kappa inh-2=42
CC(=O)Nc1sc2c(c1-c1nc3ccccc3s1)CCSC2	.	.	.	.	.	76
COc1ccc(-c2nnc(C3CCN(S(=O)(=O)c4cccc(Cl)c4)CC3)o2)cc1	-	.	-	-	-	.
Cc1nc(Nc2ncc3c(n2)CC(C)(C)CC3=O)nc2ccccc12	.	-	-	-	-	.
Nc1ccc(-c2c3ccc(=O)cc-3oc3cc(O)ccc23)cc1C(=O)O	45µM	?	79µM	20µM	25µM	30	Pol kappa inh-2=15
Cc1ccc(-c2csc3ncn(CC#N)c(=O)c23)cc1C	32µM	-[11.6 µM]	79µM	20µM	28µM	54	Pol kappa inh-2=60
Cc1[nH][nH]c(=O)c1C(c1ccc(-c2cccc(Cl)c2)o1)c1c(C)[nH][nH]c1=O	-	-	-	79µM	2.8µM	.	GALK inh confirm=53µM;GALK redox cs=6.7µM;HEK293 viability=-
COc1cc(/C=C2\C(=N)N3N=C(S(C)(=O)=O)SC3=NC2=O)ccc1OS(=O)(=O)c1ccc(C)cc1	100µM	-[11.6 µM]	?	32µM	20µM	48
CCN(CC)CCC(c1ccc(N(C)C)cc1)c1c(OC)cc(OC)c2c1OC(=O)CC2c1ccc(N(C)C)cc1 (centres undefined)	.	.	-	.	-	.
O=C(O)c1cccc(-n2cccc2/C=C2/NC(=O)N(Cc3ccccc3F)C2=O)c1	10µM	-[11.6 µM]	?	20µM	32µM	?
COc1ccccc1C1N=C(Nc2nc3ccccc3o2)NC2=C1C(=O)CC(C)(C)C2 (centres undefined)	.	.	-	.	-	.	HEK293 viability=-
O=C(N/N=C/c1ccc(F)cc1)c1cc(-c2ccccn2)nc2ccccc12	.	-	-	-	-	.
CC(=O)N(\C=C/C=C/C=C1\Sc2ccccc2C1=O)c1ccccc1	20µM	?	25.1µM	79.4µM	?	?	Pol kappa inh-2=75.2
COc1cc(/C=C2\C(=N)N3N=C(S(C)(=O)=O)SC3=NC2=O)cc(OC)c1OCCOc1ccccc1C	?	?	-	25µM	?	?	Pol kappa inh-2=?
O=C(N/N=C/c1ccc(-c2ccccc2[N+](=O)[O-])o1)c1cncc(Br)c1	-	-	-	-	-	.
CCOC(=O)c1cc(-c2ccc(/C=C3/C(=O)NC(=O)C(C#N)=C3C)o2)ccc1Cl	35µM	?	?	28µM	?	48
Cc1ccc(S(=O)(=O)NN2C(=O)/C(=C\c3ccc(Cl)cc3)SC2=S)cc1	-	?	-	40µM	?	24
O=C1NC(=Nc2ccccc2Cl)S/C1=C\c1ccc(C(=O)O)cc1	-	-	-	?	-	.
Cc1csc2c(=O)sc(NC(=O)c3ccco3)nc12	?	-	-	-	-	.
O=S(=O)(Nc1nc2n(n1)C(c1ccccc1)C=C(c1ccc(Cl)cc1)N2)c1ccccc1 (centres undefined)	-	.	-	89.1µM	-	?	Pol kappa inh-2=67
O=C(c1cccc(Br)c1)N1CCCc2ccccc21	-	-	-	-	-	.
SMILES	Pol beta inh	WRN inhibitor	Pol kappa inh-1	Pol eta inh-1	Pol iota inh	Pol eta inh-2	others
CC1(OC(=O)C2CCCC2)C(=O)C=C2C=C(c3ccsc3)N(CCCCO)C=C2C1=O (centres undefined)	-	-	-	-	-	.
O=C(N/N=C/c1ccncc1)c1cccs1	-	-	-	-	-	.
COC(=O)CCCC1=CC2=C(c3ccccc3)C(=O)C(C)(OC(=O)C3CCCC3)C(=O)C2=CN1C1CCCC1 (centres undefined)	-	-	-	-	-	.
Cc1ccccc1NS(=O)(=O)c1ccc2[nH]cc(C(=O)NC(C)c3ccccc3)c(=O)c2c1 (centres undefined)	39.8µM	.	-	25.1µM	?	?
O=C(COc1ccccc1C(=O)Nc1ccccc1)Nc1ccccc1Cl	.	.	-	.	-	.
Cc1nnc2ccc(-c3ccc(NS(=O)(=O)c4ccccc4)cc3)nn12	.	-	-	?	-	.
CC1=N/C(=C/c2ccco2)C(=O)O1	10µM	-[11.6 µM]	50µM	10µM	?	30
COc1ccccc1NC(C)C(=O)c1c[nH]c2ccccc12 (centres undefined)	.	.	-	.	-	.
O=C1NC(=S)S/C1=C\c1cc(Cl)cc(Cl)c1O	.	35.5µM	?	35.5µM	31.6µM	.	Pol kappa inh-2=23.8
CN(C)c1ccc(C(CNC(=O)c2ccccc2Cl)N2CCCC2)cc1 (centres undefined)	-	.	-	-	-	.
CCOC(=O)C1=C(COC(=O)c2ccc([N+](=O)[O-])s2)NC(=O)NC1C (centres undefined)	.	-	?	40µM	50µM	?
O=C(c1ccco1)N1C2C=CC(C2)C1(C(F)(F)F)C(F)(F)F (centres undefined)	-	-	-	35µM	?	?
NC(=O)C1CCCN1C(=O)C(Cc1cnc[nH]1)NC(=O)C1CCC(=O)N1 (centres undefined)	.	.	-	.	.	.
